# Inconclusive results are not listed. Calls of active or inactive are those of the source. The calls were made as follows, unless noted: active = hit-call score of the fitted dose curve at least 0.9, where 1 is the maximum; inactive = score below 0.9.
# Tests used:
# [1] = molecular target: Glucocorticoid receptor (Homo sapiens) (UniProt P04150); assay: ATG_GR_TRANS: Attagene TRANS-FACTORIAL HepG2 Assay for human Glucocorticoid Receptor (GR) (AID 2282978; active = hit-call score of the fitted dose curve at least 0.9, where 1 is the maximum;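 also: activators score as hits since higher reporter transcript over DMSO is fitted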); conditions: HepG2 Attagene TRANS GR reporter, mRNA transcription
# Chain of Glucocorticoid receptor (Homo sapiens) (P04150 whole entry, looked up, the tested form may be a part): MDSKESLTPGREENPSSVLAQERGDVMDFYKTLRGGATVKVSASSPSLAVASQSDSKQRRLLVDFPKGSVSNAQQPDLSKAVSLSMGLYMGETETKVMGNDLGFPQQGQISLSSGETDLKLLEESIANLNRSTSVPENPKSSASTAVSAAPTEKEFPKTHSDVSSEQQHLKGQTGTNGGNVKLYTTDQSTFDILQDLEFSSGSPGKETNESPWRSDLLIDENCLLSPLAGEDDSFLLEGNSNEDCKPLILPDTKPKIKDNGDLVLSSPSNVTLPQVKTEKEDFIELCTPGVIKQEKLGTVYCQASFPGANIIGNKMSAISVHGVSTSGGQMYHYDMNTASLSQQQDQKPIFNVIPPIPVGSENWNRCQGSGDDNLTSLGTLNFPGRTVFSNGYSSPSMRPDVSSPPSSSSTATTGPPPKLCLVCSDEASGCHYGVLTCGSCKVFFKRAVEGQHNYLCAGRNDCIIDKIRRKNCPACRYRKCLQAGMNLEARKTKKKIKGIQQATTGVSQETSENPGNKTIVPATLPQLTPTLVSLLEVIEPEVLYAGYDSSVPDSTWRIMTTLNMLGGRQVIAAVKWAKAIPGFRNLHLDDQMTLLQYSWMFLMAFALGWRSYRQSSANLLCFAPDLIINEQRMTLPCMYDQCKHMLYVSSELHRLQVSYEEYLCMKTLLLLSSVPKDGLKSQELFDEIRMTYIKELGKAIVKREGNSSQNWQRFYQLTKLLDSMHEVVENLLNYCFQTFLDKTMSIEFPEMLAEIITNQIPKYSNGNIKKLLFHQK
# In short: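 Reporter transcript levels, detected by fluorescence after RT-PCR and capillary electrophoresis, served as the endpoint. HepG2 cells bearing transfected GAL4-UAS reporters responsive to NR-GAL4 chimeras were incubated with compound 24 h; DMSO defined baseline.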
# [2] = molecular target: Bile acid receptor (Homo sapiens) (UniProt Q96RI1); assay: ATG_FXR_TRANS: Attagene TRANS-FACTORIAL HepG2 Assay for Farnesoid X Receptor (FXR) (AID 2282979; active = hit-call score of the fitted dose curve at least 0.9, where 1 is the maximum;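 also: hits raise reporter mRNA above DMSO so AC50 marks FXR activation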); conditions: HepG2 Attagene TRANS FXR-GAL4 reporter transcription
# Chain of Bile acid receptor (Homo sapiens) (Q96RI1 whole entry, looked up, the tested form may be a part): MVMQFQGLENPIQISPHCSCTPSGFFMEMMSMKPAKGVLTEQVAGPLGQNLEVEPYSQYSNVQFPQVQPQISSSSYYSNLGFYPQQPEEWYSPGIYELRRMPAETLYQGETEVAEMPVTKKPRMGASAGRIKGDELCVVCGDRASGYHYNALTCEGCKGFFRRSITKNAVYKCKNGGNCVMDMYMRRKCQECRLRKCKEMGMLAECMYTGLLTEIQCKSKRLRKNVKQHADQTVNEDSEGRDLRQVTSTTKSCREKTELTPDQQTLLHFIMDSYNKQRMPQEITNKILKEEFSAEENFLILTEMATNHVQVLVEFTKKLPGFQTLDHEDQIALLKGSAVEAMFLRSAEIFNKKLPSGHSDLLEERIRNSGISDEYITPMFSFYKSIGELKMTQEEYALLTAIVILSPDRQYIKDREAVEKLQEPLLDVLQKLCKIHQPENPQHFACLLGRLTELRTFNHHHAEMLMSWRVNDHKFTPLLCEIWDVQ
# In short: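 Reporter transcripts from transfected HepG2 cells were measured 24 h after dosing, using RT-PCR with capillary electrophoresis of 6-FAM-labelled fragments. The read-out reflects activity of exogenous FXR-Gal4 chimera on GAL4-UAS units, with induction relative to DMSO.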
# [3] = molecular target: Oxysterols receptor LXR-beta (Homo sapiens) (UniProt P55055); assay: ATG_LXRb_TRANS: Attagene TRANS-FACTORIAL HepG2 Assay for human Liver X Receptor beta (LXRb) (AID 2282981; active = hit-call score of the fitted dose curve at least 0.9, where 1 is the maximum); conditions: HepG2 Attagene TRANS GAL4-LXRb reporter, mRNA
# Chain of Oxysterols receptor LXR-beta (Homo sapiens) (P55055 whole entry, looked up, the tested form may be a part): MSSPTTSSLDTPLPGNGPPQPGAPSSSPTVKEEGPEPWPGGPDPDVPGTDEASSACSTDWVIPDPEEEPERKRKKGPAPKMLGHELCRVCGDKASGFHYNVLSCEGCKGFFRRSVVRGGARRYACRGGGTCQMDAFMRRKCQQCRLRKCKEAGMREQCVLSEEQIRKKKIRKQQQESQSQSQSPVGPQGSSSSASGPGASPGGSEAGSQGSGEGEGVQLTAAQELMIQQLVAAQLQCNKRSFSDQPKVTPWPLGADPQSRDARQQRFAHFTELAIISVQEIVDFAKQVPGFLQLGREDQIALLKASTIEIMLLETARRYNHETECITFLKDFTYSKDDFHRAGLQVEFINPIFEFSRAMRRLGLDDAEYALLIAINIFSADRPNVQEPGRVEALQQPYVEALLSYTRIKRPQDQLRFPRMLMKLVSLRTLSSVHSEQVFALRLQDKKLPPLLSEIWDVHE
# In short: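 HepG2 cells transiently transfected with GAL4-UAS reporter units for chimeric NR-Gal4 proteins, dosed for 24 h. Reporter transcripts measured by RT-PCR and capillary electrophoresis; gain-of-signal fitting relative to DMSO.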
# [4] = molecular target: Nuclear receptor subfamily 4 group A member 2 (Homo sapiens) (UniProt P43354); assay: ATG_NURR1_TRANS: Attagene TRANS-FACTORIAL HepG2 Assay for human Nuclear Receptor Related Protein 1 (NURR1) (AID 2282985; active = hit-call score of the fitted dose curve at least 0.9, where 1 is the maximum); conditions: HepG2 Attagene TRANS reporter, mRNA readout
# Chain of Nuclear receptor subfamily 4 group A member 2 (Homo sapiens) (P43354 whole entry, looked up, the tested form may be a part): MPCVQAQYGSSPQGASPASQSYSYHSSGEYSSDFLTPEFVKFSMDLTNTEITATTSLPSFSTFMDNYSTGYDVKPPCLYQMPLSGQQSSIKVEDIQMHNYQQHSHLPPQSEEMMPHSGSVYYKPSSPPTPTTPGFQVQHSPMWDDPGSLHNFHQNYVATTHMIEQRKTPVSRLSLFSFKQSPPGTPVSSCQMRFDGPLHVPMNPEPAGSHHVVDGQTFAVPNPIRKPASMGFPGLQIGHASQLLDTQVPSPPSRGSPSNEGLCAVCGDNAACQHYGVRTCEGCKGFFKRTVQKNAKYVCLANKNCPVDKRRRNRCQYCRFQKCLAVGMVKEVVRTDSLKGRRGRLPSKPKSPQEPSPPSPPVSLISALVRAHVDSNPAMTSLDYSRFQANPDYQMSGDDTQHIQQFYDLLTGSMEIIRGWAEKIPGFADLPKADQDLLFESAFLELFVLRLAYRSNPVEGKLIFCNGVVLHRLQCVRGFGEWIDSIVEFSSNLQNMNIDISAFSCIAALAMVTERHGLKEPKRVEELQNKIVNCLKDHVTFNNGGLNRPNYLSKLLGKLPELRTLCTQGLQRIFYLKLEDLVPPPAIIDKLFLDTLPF
# In short: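 HepG2 cells transiently transfected with NURR1-Gal4 chimera and GAL4-UAS reporter units; after 24 hr compound exposure, reporter mRNA quantified by RT-PCR and capillary electrophoresis; gain of signal fitted against DMSO.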
# [5] = molecular target: Transcriptional activator Myb (Homo sapiens) (UniProt P10242); assay: ATG_Myb_CIS: Attagene CIS-FACTORIAL HepG2 Assay for human Myeloblastosis (Myb) Proto-Oncogene Transcription Factor (AID 2282986); conditions: HepG2 Attagene CIS-FACTORIAL Myb reporter transcription; actives raise or lower the signal
# Chain of Transcriptional activator Myb (Homo sapiens) (P10242 whole entry, looked up): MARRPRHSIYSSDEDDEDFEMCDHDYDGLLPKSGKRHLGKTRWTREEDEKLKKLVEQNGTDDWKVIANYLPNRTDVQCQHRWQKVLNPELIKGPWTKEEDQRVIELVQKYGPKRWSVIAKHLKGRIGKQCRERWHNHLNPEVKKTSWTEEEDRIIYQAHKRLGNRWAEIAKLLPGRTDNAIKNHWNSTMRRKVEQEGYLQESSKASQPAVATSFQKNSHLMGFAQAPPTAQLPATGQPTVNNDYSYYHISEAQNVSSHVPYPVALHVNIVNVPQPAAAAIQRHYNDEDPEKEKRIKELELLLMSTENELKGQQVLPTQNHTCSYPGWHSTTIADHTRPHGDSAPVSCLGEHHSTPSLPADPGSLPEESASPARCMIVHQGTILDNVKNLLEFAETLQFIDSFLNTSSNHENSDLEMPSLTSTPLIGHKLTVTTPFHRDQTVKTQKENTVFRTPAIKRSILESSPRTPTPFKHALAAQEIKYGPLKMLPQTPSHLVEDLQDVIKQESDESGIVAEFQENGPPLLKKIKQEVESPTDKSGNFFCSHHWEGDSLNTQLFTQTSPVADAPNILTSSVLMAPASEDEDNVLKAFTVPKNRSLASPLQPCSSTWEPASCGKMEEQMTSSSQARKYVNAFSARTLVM
# In short: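 Transiently transfected HepG2 cells, treated 24 h. Reporter mRNA quantified by RT-PCR/capillary electrophoresis; bidirectional fit relative to DMSO.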
# [6] = molecular target: Nuclear respiratory factor 1 (Homo sapiens) (UniProt Q16656); assay: ATG_NRF1_CIS: Attagene CIS-FACTORIAL HepG2 Assay for human Nuclear Respiratory Factor 1 (NRF1) Orphan Gene (AID 2282987); conditions: HepG2 NRF1 cis-element reporter, Attagene multiplex; actives raise or lower the signal
# Chain of Nuclear respiratory factor 1 (Homo sapiens) (Q16656 whole entry, looked up, the tested form may be a part): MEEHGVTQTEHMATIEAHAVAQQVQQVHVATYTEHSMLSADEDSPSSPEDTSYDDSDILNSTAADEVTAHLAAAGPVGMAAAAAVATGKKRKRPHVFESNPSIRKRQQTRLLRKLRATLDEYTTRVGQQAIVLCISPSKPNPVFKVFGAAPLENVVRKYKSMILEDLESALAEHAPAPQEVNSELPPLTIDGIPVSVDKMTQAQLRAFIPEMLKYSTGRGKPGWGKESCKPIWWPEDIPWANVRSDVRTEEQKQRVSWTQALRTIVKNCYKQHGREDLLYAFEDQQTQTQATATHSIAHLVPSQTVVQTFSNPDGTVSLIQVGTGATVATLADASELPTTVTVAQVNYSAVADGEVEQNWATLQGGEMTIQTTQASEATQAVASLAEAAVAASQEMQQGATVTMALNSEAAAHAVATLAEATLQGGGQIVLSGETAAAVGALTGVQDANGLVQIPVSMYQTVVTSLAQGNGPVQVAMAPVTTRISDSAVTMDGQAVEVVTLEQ
# In short: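 Cells (HepG2, transient MRTU transfection) are exposed to compound for 24 h, then RNA isolated and reporter mRNA amplified and fluorescently labelled. Fragments are separated by capillary electrophoresis; signal change is fitted bidirectionally relative to DMSO.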
# [7] = ATG_NFI_CIS: Attagene CIS-FACTORIAL HepG2 Assay for human Nuclear Factor I (NFI) (AID 2282989); conditions: HepG2 cis-regulatory reporter, NFI response element transcription; actives raise or lower the signal
# In short: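 Read-out: reporter mRNA via RT-PCR plus capillary electrophoresis with fluorescence detection. Transiently transfected HepG2 (endogenous TF activity on cis promoters), 24 h compound exposure; gain or loss of signal fitted against DMSO.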
# [8] = molecular target: Myc proto-oncogene protein (Homo sapiens) (UniProt P01106); assay: ATG_Myc_CIS: Attagene CIS-FACTORIAL HepG2 Assay for human Myelocytomatosis (Myc) Proto-Oncogene Transcription Factor (AID 2282990); conditions: HepG2, Attagene cis-reporter transcription factor activity; actives raise or lower the signal
# Chain of Myc proto-oncogene protein (Homo sapiens) (P01106 whole entry, looked up): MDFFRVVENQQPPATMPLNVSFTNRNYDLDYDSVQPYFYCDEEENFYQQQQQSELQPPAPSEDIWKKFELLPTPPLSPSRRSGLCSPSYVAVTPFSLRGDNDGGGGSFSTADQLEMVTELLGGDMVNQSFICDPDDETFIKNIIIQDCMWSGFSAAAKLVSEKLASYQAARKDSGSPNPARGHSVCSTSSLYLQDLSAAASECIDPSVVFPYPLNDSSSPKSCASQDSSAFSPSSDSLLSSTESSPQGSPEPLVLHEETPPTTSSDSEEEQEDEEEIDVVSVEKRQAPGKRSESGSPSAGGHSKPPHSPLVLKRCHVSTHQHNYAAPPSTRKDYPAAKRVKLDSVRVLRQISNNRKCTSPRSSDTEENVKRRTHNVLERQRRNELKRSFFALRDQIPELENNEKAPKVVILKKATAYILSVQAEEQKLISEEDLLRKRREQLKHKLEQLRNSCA
# In short: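 Transiently transfected HepG2 cells bearing cis-promoter reporter units for endogenous transcription factors; 24 h exposure. Reporter mRNA measured by RT-PCR, 6-FAM primer extension, HpaI cut and capillary electrophoresis; bidirectional fit relative to DMSO.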
# [9] = ATG_NF_kB_CIS: Attagene CIS-FACTORIAL HepG2 Assay for human Nuclear Factor Kappa B (NF-kB) (AID 2282991); conditions: HepG2 Attagene cis-factorial NF-kB reporter mRNA; actives raise or lower the signal
# In short: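 Measures mRNA induction of an NF-kB-responsive cis-element reporter in HepG2 cells transfected with multiple reporter units, sampled 24 h post-dosing; quantified by fluorescence after RT-PCR and capillary electrophoresis, fitted for activation or inhibition against DMSO.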
# [10] = ATG_NRF2_ARE_CIS: Attagene CIS-FACTORIAL HepG2 Assay for human Nuclear Factor Erythroid 2 Related Factor 2 (NFR2) response to Antioxidant Response Elements (ARE) (AID 2282992); conditions: HepG2 Attagene ARE/NRF2 reporter, transcription factor activity; actives raise or lower the signal;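 as to AC50: reporter mRNA level measured by RT-PCR and capillary electrophoresis fluorescence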
# In short: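 Cis-factorial assay: transfected HepG2 reporter library, 24 h dosing, mRNA readout via RT-PCR/CE; DMSO-referenced bidirectional analysis.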
# [11] = ATG_Oct_MLP_CIS: Attagene CIS-FACTORIAL HepG2 Assay for human Octamer-Binding Transcription Factor (Oct) (AID 2282993); conditions: HepG2 Attagene cis-factorial Oct reporter, mRNA; actives raise or lower the signal
# In short: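 Read-out: reporter mRNA via RT-PCR plus capillary electrophoresis of 6-FAM-labelled fragments. Transiently transfected HepG2, 24 h exposure, endogenous TF activity on cis elements. Gain or loss of signal fitted relative to DMSO.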
# [12] = molecular target: Cellular tumor antigen p53 (Homo sapiens) (UniProt P04637); assay: ATG_p53_CIS: Attagene CIS-FACTORIAL HepG2 Assay for human p53 Transcription Factor (AID 2282994); conditions: HepG2 p53 cis-element reporter, Attagene mRNA; actives raise or lower the signal
# Chain of Cellular tumor antigen p53 (Homo sapiens) (P04637 whole entry, looked up): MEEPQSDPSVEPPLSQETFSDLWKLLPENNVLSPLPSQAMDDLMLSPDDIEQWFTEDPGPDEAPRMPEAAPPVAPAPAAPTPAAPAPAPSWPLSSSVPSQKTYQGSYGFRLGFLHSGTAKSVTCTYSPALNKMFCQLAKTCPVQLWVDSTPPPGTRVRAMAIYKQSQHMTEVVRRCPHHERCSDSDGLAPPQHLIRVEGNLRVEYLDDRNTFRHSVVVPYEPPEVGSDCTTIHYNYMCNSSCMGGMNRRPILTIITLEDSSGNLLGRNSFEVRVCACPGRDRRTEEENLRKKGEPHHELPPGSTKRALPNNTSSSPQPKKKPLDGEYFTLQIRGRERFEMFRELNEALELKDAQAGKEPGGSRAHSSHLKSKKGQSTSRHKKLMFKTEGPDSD
# In short: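 Using HepG2 hepatoma cells carrying cis-acting multiplexed reporters, mRNA induction is detected after a 24 h exposure. Gain- and loss-of-signal responses are fitted relative to DMSO-treated cells.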
# [13] = ATG_M_06_TRANS: Attagene TRANS-FACTORIAL HepG2 Assay for M06 Transcription Factor (Internal Marker) (AID 2282983; active = hit-call score of the fitted dose curve at least 0.9, where 1 is the maximum); conditions: HepG2 Attagene TRANS M06 internal marker reporter
# In short: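 Cells: HepG2, transient multi-reporter transfection. Exposure: 24 h. Detection: RT-PCR, 6-FAM labelling, HpaI digestion (2 h, 37 °C), capillary electrophoresis. Baseline: DMSO.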
# [14] = ATG_M_32_TRANS: Attagene TRANS-FACTORIAL HepG2 Assay for M32 Transcription Factor (Internal Marker) (AID 2282984; active = hit-call score of the fitted dose curve at least 0.9, where 1 is the maximum;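 also: transcript level of a background control reporter unit measured by RT-PCR and capillary electrophoresis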); conditions: HepG2 Attagene TRANS M32 internal marker reporter
# In short: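 HepG2 cells transiently transfected with GAL4-UAS reporter units, dosed for 24 hours. Reporter mRNA quantified by RT-PCR, 6-FAM labelling, HpaI digestion and capillary electrophoresis; internal-marker signal fitted upward relative to DMSO.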
# [15] = molecular target: Oxysterols receptor LXR-alpha (Homo sapiens) (UniProt Q13133); assay: ATG_LXRa_TRANS: Attagene TRANS-FACTORIAL HepG2 Assay for human Liver X Receptor alpha (LXRa) (AID 2282980; active = hit-call score of the fitted dose curve at least 0.9, where 1 is the maximum); conditions: HepG2 Attagene TRANS reporter, LXRa transactivation
# Chain of Oxysterols receptor LXR-alpha (Homo sapiens) (Q13133 whole entry, looked up, the tested form may be a part): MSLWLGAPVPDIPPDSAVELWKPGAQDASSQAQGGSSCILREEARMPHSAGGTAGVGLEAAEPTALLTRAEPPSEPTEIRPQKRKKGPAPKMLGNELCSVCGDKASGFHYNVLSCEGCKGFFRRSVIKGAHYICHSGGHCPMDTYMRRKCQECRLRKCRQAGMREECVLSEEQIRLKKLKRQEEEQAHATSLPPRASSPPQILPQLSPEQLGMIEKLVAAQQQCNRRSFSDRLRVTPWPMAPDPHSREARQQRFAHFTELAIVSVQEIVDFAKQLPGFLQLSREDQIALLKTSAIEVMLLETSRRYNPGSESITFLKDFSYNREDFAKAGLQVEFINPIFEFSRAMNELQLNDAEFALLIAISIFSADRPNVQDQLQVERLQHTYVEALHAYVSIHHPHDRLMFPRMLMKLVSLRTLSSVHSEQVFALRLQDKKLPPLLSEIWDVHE
# In short: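 Chemical-induced reporter mRNA measured by RT-PCR with fluorescent labelling and capillary electrophoresis after 24 h dosing of transiently transfected HepG2 cells expressing exogenous NR-Gal4 chimeras; increases scored against DMSO baseline.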
# [16] = BSK_3C_TissueFactor: BioMAP Diversity Plus: 3C Assay for Tissue Factor Biomarker Activity (AID 2282997); conditions: BioMAP 3C HUVEC, tissue factor biomarker readout; actives raise or lower the signal
# In short: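 Dosing of human umbilical vein endothelial cells preceded a 24 h incubation. Tissue Factor was then read by ELISA, with increases and decreases both scored relative to DMSO controls.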
# [17] = BSK_3C_uPAR: BioMAP Diversity Plus: 3C Assay for Urokinase-type plasminogen activator receptor (uPAR) Biomarker Activity (AID 2282998); conditions: BioMAP 3C HUVEC, uPAR biomarker ELISA; actives raise or lower the signal
# In short: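 HUVEC primary cells; 24 h post-dose; uPAR by ELISA; gain or loss of signal fitted bidirectionally vs DMSO baseline.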
# [18] = BSK_3C_VCAM1: BioMAP Diversity Plus: 3C Assay for Vascular cell adhesion molecule 1 (VCAM1) Biomarker Activity (AID 2282999); conditions: BioMAP 3C HUVEC, VCAM1 ELISA, cytokine-stimulated; actives raise or lower the signal
# In short: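 Human umbilical vein endothelial cells (3C system), biomarker read by ELISA 24 h after dosing; bidirectional fit against DMSO baseline. Cytotoxicity tracked by SRB total-protein staining in parallel cultures at biomarker time.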
# [19] = BSK_4H_Eotaxin3: BioMAP Diversity Plus: 4H Assay for Eotaxin 3 Biomarker Activity (AID 2283000); conditions: primary human endothelial cells (HUVEC); actives raise or lower the signal
# In short: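 Human umbilical vein endothelial cells (BSK_4H system) dosed with test chemical; Eotaxin-3 (CCL26) measured by ELISA 24 h after dosing. Bidirectional curve fitting relative to DMSO negative control as baseline.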
# [20] = molecular target: Hepatocyte nuclear factor 4-alpha (Homo sapiens) (UniProt P41235); assay: ATG_HNF4a_TRANS: Attagene TRANS-FACTORIAL HepG2 Assay for human Hepatocyte Nuclear Factor 4 alpha (HNF4a) (AID 2282982; active = hit-call score of the fitted dose curve at least 0.9, where 1 is the maximum); conditions: HepG2 HNF4a transactivation reporter, mRNA readout
# In short: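 HepG2 cells transiently transfected with HNF4a-Gal4 chimera and GAL4-UAS reporter units, dosed for 24 h. Reporter mRNA measured by RT-PCR, fluorescent primer extension and capillary electrophoresis; gain-of-signal fitted relative to DMSO.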
structure (smiles),measurement,setting,value
COc1cc(CCC(C)=O)ccc1O,outcome,[1],inactive
same,outcome,[2],inactive
same,outcome,[3],inactive
same,outcome,[4],inactive
same,outcome,[5],inactive
same,outcome,[6],inactive
same,outcome,[7],inactive
same,outcome,[8],inactive
same,outcome,[9],inactive
same,outcome,[10],inactive
same,outcome,[11],inactive
same,outcome,[12],inactive
CCC1(c2ccccc2)C(=O)NCNC1=O,outcome,[1],inactive
same,outcome,[2],inactive
same,outcome,[3],inactive
same,outcome,[13],inactive
same,outcome,[14],inactive
same,outcome,[5],inactive
same,outcome,[6],inactive
same,outcome,[7],inactive
same,outcome,[8],inactive
same,outcome,[9],inactive
same,outcome,[10],inactive
same,outcome,[11],inactive
same,outcome,[12],inactive
CC1(C)C2=CCCC(C)(C)[C@]23CC[C@H]1C3,outcome,[1],inactive
same,outcome,[2],inactive
same,outcome,[15],inactive
same,outcome,[3],inactive
same,outcome,[13],inactive
same,outcome,[14],inactive
same,outcome,[4],inactive
same,outcome,[5],inactive
same,outcome,[6],inactive
same,outcome,[7],inactive
same,outcome,[8],inactive
same,outcome,[9],inactive
same,AC50,[10],100 µM (active)
same,outcome,[11],inactive
same,outcome,[12],inactive
same,outcome,[16],inactive
same,AC50,[17],36.4 µM (active)
same,outcome,[18],inactive
same,AC50,[19],27.3 µM (active)
CC(=O)O[C@@H]1C[C@@H]2CC[C@@]1(C)C2(C)C,outcome,[1],inactive
same,outcome,[2],inactive
same,outcome,[15],inactive
same,outcome,[3],inactive
same,outcome,[14],inactive
same,outcome,[5],inactive
same,outcome,[6],inactive
same,outcome,[7],inactive
same,outcome,[8],inactive
same,outcome,[9],inactive
same,outcome,[10],inactive
same,outcome,[11],inactive
same,outcome,[12],inactive
COC(C)(C)CC(C)=O,outcome,[1],inactive
same,outcome,[2],inactive
same,outcome,[15],inactive
same,outcome,[3],inactive
same,outcome,[20],inactive
same,outcome,[13],inactive
same,outcome,[4],inactive
same,outcome,[5],inactive
same,outcome,[6],inactive
same,outcome,[7],inactive
same,outcome,[8],inactive
same,outcome,[10],inactive
same,outcome,[11],inactive
same,outcome,[12],inactive
CCOC(=O)CC(C)O (stereo not drawn),outcome,[1],inactive
same,outcome,[2],inactive
same,outcome,[15],inactive
same,outcome,[20],inactive
same,outcome,[14],inactive
same,outcome,[5],inactive
same,outcome,[6],inactive
same,outcome,[7],inactive
same,outcome,[8],inactive
same,outcome,[10],inactive
same,outcome,[11],inactive
same,outcome,[12],inactive
CCOC(=O)c1ccc(N)cc1,outcome,[1],inactive
same,outcome,[2],inactive
same,outcome,[15],inactive
same,outcome,[20],inactive
same,outcome,[14],inactive
same,outcome,[4],inactive
same,outcome,[5],inactive
same,outcome,[6],inactive
same,outcome,[7],inactive
same,outcome,[8],inactive
same,outcome,[9],inactive
same,outcome,[10],inactive
same,outcome,[11],inactive
same,outcome,[12],inactive
CC1(C)O[C@@H]2C[C@H]3[C@@H]4CCC5=CC(=O)C=C[C@]5(C)[C@@]4(F)[C@@H](O)C[C@]3(C)[C@]2(C(=O)CO)O1,AC50,[1],0.488 µM (active)
same,outcome,[2],inactive
same,outcome,[15],inactive
same,outcome,[3],inactive
same,outcome,[14],inactive
same,outcome,[4],inactive
same,outcome,[5],inactive
same,outcome,[6],inactive
same,outcome,[7],inactive
same,outcome,[8],inactive
same,outcome,[10],inactive
same,outcome,[11],inactive
same,outcome,[12],inactive
Cc1cc(=O)oc2cc(N(C)C)ccc12,outcome,[1],inactive
same,outcome,[2],inactive
same,outcome,[15],inactive
same,outcome,[3],inactive
same,outcome,[13],inactive
same,outcome,[14],inactive
same,outcome,[5],inactive
same,outcome,[6],inactive
same,outcome,[7],inactive
same,outcome,[8],inactive
same,outcome,[10],inactive
same,AC50,[11],57.4 µM (active)
same,outcome,[12],inactive

# — PubChem BioAssay (EPA / NIEHS)
